Compound activity: PubChem BioAssay, several laboratories
AMPAR-TARP mod – modulates AMPAR-stargazin complexes. O88602+P19491. HEK293 GluA2+stargazin, membrane potential dye (FDSS), glutamate EC50; hits were called plate by plate, in both directions. calls only at 30 µM. actives 3.5% (n = 40,000). AID 1259245;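 active = any of four per-well response measures lying three or more SD from its plate-wide compound average, in either direction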
GIRK2 act – Activates human GIRK2-containing potassium channels | P48051 | HEK293 GIRK2/NPY4 cells, thallium flux fluorescence | activation (% efficacy), % for hits at 37.5 µM | 34,000 tested, under 10 active;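 active = primary screen hit, no activity in plain HEK293 cells, and in GIRK2-only cells above 5% efficacy rising with concentration; inactive = the rest, including fluorescent compounds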;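 note: efficacy is normalized control-subtracted fluorescence 15 s after thallium addition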
Target sequence (P48051 whole entry, looked up): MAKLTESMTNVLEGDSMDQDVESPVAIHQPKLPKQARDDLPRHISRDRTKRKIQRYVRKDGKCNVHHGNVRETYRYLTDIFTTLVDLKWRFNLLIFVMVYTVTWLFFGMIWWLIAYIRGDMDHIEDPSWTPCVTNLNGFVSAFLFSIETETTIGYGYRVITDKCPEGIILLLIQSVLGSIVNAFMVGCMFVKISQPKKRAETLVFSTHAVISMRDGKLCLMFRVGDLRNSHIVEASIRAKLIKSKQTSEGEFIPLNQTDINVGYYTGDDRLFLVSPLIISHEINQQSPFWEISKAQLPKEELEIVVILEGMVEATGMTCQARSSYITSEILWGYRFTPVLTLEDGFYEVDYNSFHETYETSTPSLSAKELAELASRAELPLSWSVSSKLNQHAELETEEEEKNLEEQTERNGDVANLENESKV
Calls only; i = inactive; nt = not tested or not shown; + = active, no number. Many of the other results were omitted from the sample, so hits are more common in it than they were.

SMILES | AMPAR-TARP mod | GIRK2 act
Cc1nc(C)c(C(=O)N2CCN(c3nc4c(C)c(C)ccc4s3)CC2)s1 | i | i
Cc1c(C)n2c3c(=O)n(CCCc4ccccc4)c(=O)n(C)c3nc2n1C(C)C | + | i
COc1ccc(CNC(=O)C(=O)Nc2ccc(N3CCCC3=O)c(C)c2)cc1 | i | i
CC(O)(CNC(=O)CSc1ccc(F)cc1)c1ccc2c(c1)OCO2 (centres undefined) | i | i
CCOC(=O)N1CCc2c(sc(NC(=O)c3cc(C)n(CC)n3)c2C(N)=O)C1 | nt | i
Cc1nc2c(c(=O)c3ccccc3n2C)c(=O)n1-c1ccccc1 | i | nt
O=C(Nc1ccc(O)cc1)C(=O)Nc1nc2ccccc2s1 | i | nt
C/C(=C/C(=O)O)C(=O)Nc1nc(-c2ccc(C)cc2)c(C)s1 | i | i
Cc1cc(C(=O)N2CCC3(CC2)OCCN3S(=O)(=O)c2cccs2)c(C)o1 | + | i
CCOc1ccc2ccccc2c1C(=O)NCC(O)c1ccc(C(F)(F)F)cc1 (centres undefined) | nt | i
CCOc1ccc2ccccc2c1C(=O)NCCc1ccsc1 | + | i
COc1ccc(OC)c(-c2ccc(=O)n(Cc3cccc([N+](=O)[O-])c3)n2)c1 | + | i
COc1ccccc1C1C=C(c2ccc(Cl)cc2)Nc2nc(NS(C)(=O)=O)nn21 (centres undefined) | i | nt
COc1ccc(Cn2c(C)nc3c(c(=O)c4ccccc4n3C)c2=O)cc1 | + | nt
O=C(Cn1nc(C(=O)N2CCOCC2)cc1C1CC1)NCc1cccs1 | i | i
COc1ccc(S(=O)(=O)NCCCn2nc(-c3cccs3)ccc2=O)cc1F | i | i
Cc1cc(N(C)C)nc(NCCNC(=O)Nc2ccc(C)c(C)c2)n1 | i | i
COc1ccc(CNC(=O)c2nnn(Cc3ccccc3)c2N)cc1OC | i | i
N#C/C(=C\N1CCN(Cc2ccc3c(c2)OCO3)CC1)C(=O)NCc1ccccc1 | i | i
CC(C)c1nnc(C2CCN(S(=O)(=O)c3cccnc3)CC2)o1 | i | i
CC(C)C(=O)Nc1ccc(S(=O)(=O)N2CCOC(c3ccccc3)C2)cc1 (centres undefined) | nt | i
CS(=O)(=O)Nc1ccccc1C1=NN(S(C)(=O)=O)C(c2ccco2)C1 (centres undefined) | i | i
COCCCNC(=O)C(=O)Nc1ccc([N+](=O)[O-])cc1 | + | nt
CCc1ccccc1-n1c(-c2ccccc2)cn2c3c(=O)n(CCOC)c(=O)n(C)c3nc12 | + | nt
CN(C)S(=O)(=O)c1ccc(C(=O)Nc2nnc(-c3ccc(Br)s3)o2)cc1 | i | i
SMILES | AMPAR-TARP mod | GIRK2 act
Cc1ccsc1C(O)CNC(=O)Cc1ccccc1Cl (centres undefined) | i | i
COc1ccc(S(=O)(=O)N(C)CCCC(=O)O)cc1N(C)S(=O)(=O)c1ccccc1 | i | nt
O=S(=O)(NCCCN1CCOCC1)c1cccc2cnccc12 | i | i
CC(C)CCN1C(=O)C(C)(C)COc2cc(NC(=O)COc3ccccc3)ccc21 | i | nt
COc1ccccc1CNC(=O)CSc1ccc(NC(=O)C2CC2)nn1 | i | i
CCOC(=O)c1sc(NC(=O)/C=C\C(=O)O)cc1C | i | i
Cc1ccc2c(=O)c(C(=O)Nc3ccccc3)cn(CC(=O)Nc3ccccc3Cl)c2n1 | i | nt
CCn1nc(C)cc1C(=O)N(CCCN(C)C)c1nc2c(OC)ccc(Cl)c2s1 | i | i
CC(C)(C)c1ccc(OC(=O)N2CCOCC2)cc1 | i | nt
O=C(Cn1c(-c2cnccn2)nc2ccccc21)Nc1ccc(F)c(Cl)c1 | + | i
CCOc1ccc2ccccc2c1C(=O)NCC(O)Cc1ccccc1 (centres undefined) | + | i
CCn1c(-n2nc(C)cc2C)nc2c1c(=O)n(CCOC)c(=O)n2C | i | nt
CCc1nnc(NS(=O)(=O)c2ccc(NC(=O)c3cc4cc([N+](=O)[O-])ccc4s3)cc2)s1 | + | nt
CCN(CC)S(=O)(=O)CCNC(=O)c1ccccc1 | + | nt
Cc1cnc2c(c1SCC(=O)NCc1ccccc1)c(=O)n(C)c(=O)n2C | i | i
O=C(Cn1cnc(-c2ccc(F)cc2)cc1=O)NCc1ccc(F)cc1 | nt | i
O=c1c2ccccc2nc(SCc2nc(-c3ccc4c(c3)OCO4)no2)n1Cc1ccco1 | i | nt
Cc1ccc(C2=CC(c3ccc(Cl)cc3)n3nc(N4C(=O)CCC4=O)nc3N2)cc1 (centres undefined) | + | nt
O=C(Cc1cc(-c2cccs2)on1)NCc1ccco1 | i | i
Cc1nn(-c2nc3ccccc3[nH]2)c(=O)c2ccccc12 | + | nt
Cc1ccc(Nc2cc(C)nc(N3CCN(C(=O)COc4ncccn4)CC3)n2)cc1 | + | i
CCOC(=O)N1CCc2nc(NC(=O)CCCSc3ccc(F)cc3)sc2C1 | i | i
COc1ccccc1OCC(=O)NNC(=O)c1ccc(=O)n(Cc2ccc(Cl)cc2)c1 | i | i
COc1ccc(CCC(=O)Nn2cnc3c(cnn3C(C)(C)C)c2=O)cc1 | i | i
CCOC(=O)c1c(SCc2ccccc2)nc(=O)[nH]c1C | + | i
